Screening results: PubChem BioAssay, National Center for Advancing Translational Sciences (NCATS)
TSHR antagonist = Antagonists of the Thyroid Stimulating Hormone Receptor: HTS campaign. Thyrotropin receptor (Homo sapiens), P16473. TSHR-expressing cells, TSH-stimulated cAMP HTRF, 2 h; stronger effect = lower value. activity change, negative = inhibition, % at 11.5 µM. hit rate 0.2% among 330,000. AID 504810, 2011;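 active = activity change below a set negative limit, meaning inhibition stronger than a set level, cut at about -70% in these data; inconclusive = activity change between two set negative limits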
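Freshly harvested TSHR cells receive pin-tooled compound, then EC80 TSH at 4nM final. After 2 hours at 37 deg C, antibody in lysis buffer and cAMP-d2 are added; 30 minutes at ambient temperature precede the HTRF read.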
EPAC1 antagonist = qHTS for Antagonist of cAMP-regulated guanine nucleotide exchange factor 3 (EPAC1): primary screen | hit rate 0.14% among 360,000 | AID 720709, 2013 | EPAC1 GEF assay, Rap1b-BODIPY-GDP exchange fluorescence | Potency, µM (titrated, usually from 115 µM), usual class: inhibitors; note: nearly all actives have a fitted effect of over 50% in size
EPAC2 agonist = qHTS for Agonist of cAMP-regulated guanine nucleotide exchange factor 4 (EPAC2): primary screen; EPAC2 activation, biochemical qHTS; response scale: 100% = 6.5 mM cAMP response; hit rate 0.079% among 360,000; Potency, µM (doses to about 154 µM), usual class: activators; AID 720711, 2013; note: nearly all actives have a fitted effect of over 50% in size
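Setup: EPAC2 100 nM, labeled Rap1B complex 250 nM, free GDP 50 uM. Compound titrations pinned in, brief spin, 5 min room temperature incubation. Kinetic fluorescence read over 30 min, normalized to 6.5 mM cAMP.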
EPAC2 antagonist = qHTS for Antagonist of cAMP-regulated guanine nucleotide exchange factor 2 (EPAC2): primary screen; hit rate 0.18% among 360,000; Rap guanine nucleotide exchange factor 4 (Homo sapiens), Q8WZA2; Potency, µM (doses to about 114 µM), most hits filed as inhibitors; AID 720708, 2013; EPAC2 GEF exchange of Rap1B-BODIPY-GDP, fluorescence; note: nearly all actives have a fitted effect of over 45% in size
EPAC1 agonist = qHTS for Agonist of cAMP-regulated guanine nucleotide exchange factor 3 (EPAC1): primary screen; Rap guanine nucleotide exchange factor 3 (Homo sapiens), O95398; EPAC1 agonist qHTS, biochemical assay; response scale: 100% = response to 6.5 mM cAMP; Potency, µM (titrated, usually from 154 µM), usual class: activators; hit rate 0.073% among 360,000; AID 720707, 2013; note: nearly all actives have a fitted effect of over 60% in size
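Normalized to 6.5 mM cAMP, activity reflects EPAC1-catalysed release of BODIPY-GDP from Rap1B, followed kinetically over 30 min at 480 nm excitation, 540 nm emission. Reaction contained 100 nM EPAC1, 250 nM Rap1B-BODIPY-GDP, 50 uM GDP.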
PTHR1 agonist = qHTS for PTHR1 Agonists: Primary Screen; Parathyroid hormone/parathyroid hormone-related peptide receptor (Homo sapiens), Q03431; HEK293 GP2 PTHR1 cells, GloSensor cAMP luminescence, 1 h; Potency, µM (highest dose often 115 µM), most hits filed as activators; hit rate 0.075% among 410,000; AID 743266, 2014; note: nearly all actives have a fitted effect of over 55% in size
Target sequence (Q03431 whole entry, looked up): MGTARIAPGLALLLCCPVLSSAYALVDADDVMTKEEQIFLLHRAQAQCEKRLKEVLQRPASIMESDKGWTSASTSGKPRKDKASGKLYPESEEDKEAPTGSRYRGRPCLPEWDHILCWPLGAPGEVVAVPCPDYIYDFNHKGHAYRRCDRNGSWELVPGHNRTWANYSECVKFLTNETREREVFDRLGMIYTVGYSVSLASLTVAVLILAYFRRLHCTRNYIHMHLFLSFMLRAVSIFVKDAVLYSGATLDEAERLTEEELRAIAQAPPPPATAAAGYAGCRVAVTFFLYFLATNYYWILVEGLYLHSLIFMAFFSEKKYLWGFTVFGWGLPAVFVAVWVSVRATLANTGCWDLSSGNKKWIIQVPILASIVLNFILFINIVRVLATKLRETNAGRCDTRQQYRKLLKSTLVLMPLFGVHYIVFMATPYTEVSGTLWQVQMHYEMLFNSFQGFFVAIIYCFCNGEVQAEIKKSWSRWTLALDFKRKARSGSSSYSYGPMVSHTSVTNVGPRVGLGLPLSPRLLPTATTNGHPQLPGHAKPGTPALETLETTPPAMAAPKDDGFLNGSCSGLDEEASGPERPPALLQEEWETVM
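HEK-293-derived GP2 cells expressing PTHR1 and a GloSensor cAMP reporter, 3,000/well, plated overnight, given luciferin plus IBMX (each 0.5 mM as added) for 1 h at 37 °C, then compound for 1 h at 37 °C. Luminescence was read after 15 min at room temperature.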
Each line names hits and unclear results; the compound was inactive in the other large screens. An excerpt weighted towards active compounds, which were near 0.5% of everything screened. Unless noted, calls come from the whole dose curve; as a rule, active = well fitted curve in the direction sought with a large enough effect; inconclusive = small, poorly fitted or top-dose-only effect, or another doubt; inactive = no such curve, though single readings can be large; an effect the other way counts as inactive or inconclusive.

COc1ccc2cc(/C=C3\SC(=S)NC3=O)c(N3CCOCC3)nc2c1	TSHR antagonist -80.3, EPAC1 antagonist inconclusive, EPAC2 antagonist inconclusive
CCN(CC)c1ccc2cc(-c3nc(-c4ccc(OC)cc4)cs3)c(=O)oc2c1	EPAC2 antagonist 5.6µM
COc1ccc(C(C(=O)NCc2ccccc2)N(C(=O)c2snc(C(N)=O)c2N)C2CCCC2)cc1 (stereo not drawn)	none
Cc1ccc(S(=O)(=O)Oc2cccc(/C=N/Nc3ccc(C(=O)O)cc3)c2)cc1	EPAC2 antagonist 56.2µM
Cc1cc(C(=O)COC(=O)c2ccc(O)cc2O)c(C)n1-c1ccccc1	TSHR antagonist inconclusive
COc1ccc(-n2c(C)cc(C(=O)CN3C(=O)c4ccccc4C3=O)c2C)cc1	none
Cc1ccc(S(=O)(=O)NN2C(=O)/C(=C/c3ccccn3)SC2=S)cc1	none
CCC1CCCCN1CCCNC(=O)CCC(=O)N1CC(C)Oc2ccccc21 (stereo not drawn)	EPAC1 antagonist 25.1µM
COc1ccc(CCNC(=S)NC(=O)c2cccc([N+](=O)[O-])c2)cc1OC	none
COC(=O)[C@]12CCCCC=C1N(Cc1cccc3ccccc13)C(=O)[C@H](CC(=O)NCCCN1CCCC1=O)C2	none (no result: TSHR antagonist)
CC(=O)C1=C(O)C(=O)N(c2ccc(O)cc2)C1c1cccc(F)c1 (stereo not drawn)	TSHR antagonist -80
Cc1cccc(-n2c3nc(=O)[nH]c(=O)c-3cc3cc([N+](=O)[O-])ccc32)c1	none
COc1cc(/C=C2\SC(=Nc3ccccc3)N(CCc3c[nH]c4ccccc34)C2=O)ccc1OC(C)C(=O)O (stereo not drawn)	EPAC1 antagonist inconclusive, EPAC2 antagonist inconclusive, EPAC1 agonist 100µM
COc1cc2ccccc2cc1C(=O)NC(=S)Nc1ccc(C(=O)O)cc1	none
N#CC(=C(\N)Sc1ccccc1N)/C(C#N)=C(/N)Sc1ccccc1N	none (no result: EPAC1 antagonist, EPAC2 agonist, EPAC2 antagonist, EPAC1 agonist, PTHR1 agonist)
COc1cccc(NC(=O)c2sc3nc(C)c(C(=O)Nc4ccc(C)cc4C)c(-c4ccccc4Cl)c3c2N)c1	none (no result: TSHR antagonist, EPAC1 antagonist, EPAC2 agonist, EPAC2 antagonist, EPAC1 agonist)
Cc1cc(/C=C2\C(=N)N3N=C(c4ccco4)SC3=NC2=O)c(C)n1Cc1ccccc1	EPAC1 antagonist inconclusive
COc1cccc(-c2nc(CS(=O)(=O)CC(=O)N3CCCCC3)c(C)o2)c1	TSHR antagonist -96.9
Cc1ccccc1NC(=O)N1CCC(C(=O)c2ccc(F)cc2)CC1	none
Oc1c(Br)cc(/C=N/Nc2ccc(Cl)nn2)cc1Br	EPAC1 antagonist 25µM
COc1ccc(-c2cc(=O)oc3c(O)c(O)ccc23)cc1	EPAC1 antagonist 35µM
O=c1oc2cc(O)ccc2cc1-c1nc2ccccc2o1	EPAC2 agonist inconclusive, EPAC1 agonist 63µM (no result: TSHR antagonist)
CN(CC(=O)Nc1ccccc1Cl)C(=O)COC(=O)c1ccc(Cl)nc1	none
O=C1c2ccccc2-c2onc3ccc(NCCCn4ccnc4)c1c23	EPAC1 agonist 100µM
